Compound activity (PubChem BioAssay)
This is a sample that favours compounds with a hit; in the whole collection about 1.8% have one here.
Mtb hypoxia rep = PubChem AID 1159583; fluorescence inhibition, % (concentration not given with the values); 300,000 compounds, 0.1% hits; M. tuberculosis hypoxia-regulated fluorescent reporter, fluorescence; in the data active = fluorescence inhibition mostly above about 23%, no sharp cut-off; inactive = mostly below about 17%
RN4220 kill = growth inhibition of S. aureus RN4220, primary screen, OD600; 16 h; inhibition, % (no concentration beside the values); 330,000 compounds, 0.33% hits; AID 1259311, 2017; in the data active = inhibition above about 85%
Sa ugtP lethal = growth inhibition of ugtP-null S. aureus, primary screen, RN4220 ugtP deletion, OD600. growth inhibition, % (no concentration beside the values). 16 h. 330,000 compounds, 0.54% hits; in the data active = growth inhibition above about 68%
PfHsp40 rescue = rescue of yeast from PfHsp40 toxicity, primary screen, S. cerevisiae, ATP luminescence; S. cerevisiae expressing PfHsp40, growth rescue; growth rescue, % at 12.5 µM; 340,000 compounds, 0.68% hits; AID 504582, 2011; in the data active = growth rescue above about 28%, passing the limit was not always enough;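 note: yeast W303a lacking pdr1 and pdr3 grown in galactose medium; growth measured after three days at 30 °C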
SSB-PriA inh = inhibitors of Klebsiella pneumoniae PriA binding to SSB C-terminal tail, primary screen, biochemical, AlphaScreen; AID 1272365, 2023; inhibition, % at 33 µM; 430,000 compounds, 0.6% hits; PriA–SSB C-terminal tail interaction (Klebsiella pneumoniae); AlphaScreen SSBct-PriA binding, biotinylated peptide; in the data active = inhibition mostly above about 37%, no sharp cut-off; inactive = mostly below about 20%
DUSP3 inh = VHR1 phosphatase inhibitors, primary screen, biochemical, absorbance, uHTS; Dual specificity protein phosphatase 3 (Homo sapiens), P51452; recombinant VHR phosphatase, pNPP absorbance; inhibition, % at 13.3 µM; 290,000 compounds, 0.52% hits; AID 1654, 2009; in the data active = inhibition above about 50%
Target sequence (P51452 whole entry, looked up): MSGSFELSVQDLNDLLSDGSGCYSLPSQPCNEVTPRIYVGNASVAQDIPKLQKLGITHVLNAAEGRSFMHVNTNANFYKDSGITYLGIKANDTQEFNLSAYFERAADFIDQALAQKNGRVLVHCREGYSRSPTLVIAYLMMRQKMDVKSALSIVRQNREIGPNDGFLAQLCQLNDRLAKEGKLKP
Numbers stand for hits.

O=[N+]([O-])c1ccccc1N=Nc1ccc(O)cc1 was read as Mtb hypoxia rep inactive, RN4220 kill inactive, Sa ugtP lethal inactive, PfHsp40 rescue inactive and SSB-PriA inh 43.
Cc1cc(NC(=O)C2CC(c3ccc(F)cc3)=NO2)n(-c2ccccc2)n1 (configuration not stated) was read as Mtb hypoxia rep inactive, RN4220 kill inactive, Sa ugtP lethal inactive, PfHsp40 rescue inactive, SSB-PriA inh inactive and DUSP3 inh 50.
Screening CC(C)Sc1ccc(CC(=O)Nc2cnn([C@H]3CCOC3)c2)cc1 returned SSB-PriA inh inactive.
For O=C(Nc1ccc([N+](=O)[O-])cc1)Nc1ccc2c3c(cccc13)CC2 the results were SSB-PriA inh 38.
For COc1ccc(N2C(=O)CCS2(=O)=O)cc1S(=O)(=O)NC1CCCC1 the results were SSB-PriA inh inactive.
N#Cc1c(N)n[nH]c1-c1cc2c([nH]1)CCCC2 was read as Mtb hypoxia rep inactive, RN4220 kill inactive, Sa ugtP lethal inactive, PfHsp40 rescue inactive, SSB-PriA inh inactive and DUSP3 inh inactive.
Screening Cc1nnc(CNC(=O)c2csc(-c3ccccc3)n2)o1 returned SSB-PriA inh inactive.
`Cc1ccc(C(=O)OCC(=O)c2c[nH]c3ccccc23)cc1` gave Mtb hypoxia rep inactive, RN4220 kill inactive, Sa ugtP lethal inactive, PfHsp40 rescue inactive, SSB-PriA inh inactive and DUSP3 inh inactive.
For CC(O)CN1CCN(Cc2ccccn2)CC1 (configuration not stated) the results were SSB-PriA inh inactive.
For Cc1cc(NC(=O)C2CCCN2S(=O)(=O)c2ccc(Cl)s2)n(C(C)C)n1 (configuration not stated) the results were SSB-PriA inh inactive.
O=c1c(NCc2ccc(F)cc2)nccn1-c1ccc(Br)cc1 was read as SSB-PriA inh inactive.
FCCCOc1ccc(C=NOCc2ccc(Cl)cc2Cl)cc1 was read as RN4220 kill inactive, Sa ugtP lethal inactive and SSB-PriA inh inactive.
Cc1ccccc1-c1nc(C)c(CNC(=O)c2sc(-n3cccc3)nc2C)s1 was read as SSB-PriA inh inactive.
Screening N#Cc1ccccc1NC(=O)CSc1nccn1-c1ccc(C(=O)NCc2ccccc2F)cc1 returned SSB-PriA inh 35.0.
For O=C(c1ccc(Cl)nc1)N1CCN(c2ccc(-c3ccc(F)cc3)nn2)CC1 the results were SSB-PriA inh inactive.
`COCC(=O)Nc1ccc(-c2cn3c(C)csc3n2)cc1` gave SSB-PriA inh inactive.
For N[C@@H]1C[C@H]1c1ccccc1 the results were PfHsp40 rescue 44 and SSB-PriA inh inactive.
`COc1ccc(N2C(=NC(=O)C3CCCO3)SC3CS(=O)(=O)CC32)cc1` (configuration not stated) gave Mtb hypoxia rep inactive, RN4220 kill inactive, Sa ugtP lethal inactive, PfHsp40 rescue inactive, SSB-PriA inh inactive and DUSP3 inh 56.
`O=c1c2cc(Cl)ccc2nc(-c2ccc(Cl)c(Cl)c2)n1O` gave PfHsp40 rescue inactive, SSB-PriA inh inactive and DUSP3 inh inactive.
For CC1CCCN(c2ccc([N+](=O)[O-])cc2C(=O)c2ccccc2)C1 (configuration not stated) the results were Mtb hypoxia rep inactive, RN4220 kill inactive, Sa ugtP lethal 87, PfHsp40 rescue inactive, SSB-PriA inh inactive and DUSP3 inh inactive.
For CCC(=O)C1=C(O)C(c2cccc(Oc3ccccc3)c2)CCC1=O (configuration not stated) the results were Mtb hypoxia rep inactive, RN4220 kill inactive, Sa ugtP lethal inactive, PfHsp40 rescue 211, SSB-PriA inh inactive and DUSP3 inh inactive.
Screening CS(=O)(=O)c1ccc(C(O)C(CO)NC(=O)C(Cl)Cl)cc1 (configuration not stated) returned Mtb hypoxia rep 79.9, RN4220 kill inactive and Sa ugtP lethal inactive.
`Cc1ccc(C(=O)NC(=S)Nc2ccc(N3CCN(C(=O)c4ccco4)CC3)cc2)cc1` gave Mtb hypoxia rep inactive, RN4220 kill inactive, Sa ugtP lethal 91.3, PfHsp40 rescue inactive, SSB-PriA inh inactive and DUSP3 inh inactive.
Screening Cc1oncc1C(=O)NCCn1ccn2nccc12 returned SSB-PriA inh inactive.
For Cc1ccc(Cl)cc1N1CCN(C(=O)c2cccc(Oc3ccccn3)c2)CC1 the results were SSB-PriA inh inactive.
Screening Fc1ccc(NC(=S)NCCc2ccc(Cl)cc2)cc1 returned Mtb hypoxia rep inactive, RN4220 kill inactive, Sa ugtP lethal inactive, PfHsp40 rescue inactive, SSB-PriA inh inactive and DUSP3 inh inactive.
Screening Cc1ccc(NC(=O)CN(C)C(=O)c2cccnc2Nc2cccc(C(F)(F)F)c2)cc1 returned Mtb hypoxia rep inactive, RN4220 kill inactive, Sa ugtP lethal inactive, PfHsp40 rescue 567, SSB-PriA inh inactive and DUSP3 inh inactive.
For Cn1nc(CN(Cc2ccco2)C(=O)c2cccs2)c2c1CCC2 the results were SSB-PriA inh inactive.
For CCOC(=O)c1ccc(NC(=S)NNC(=O)c2cc(-c3cccnc3)nc3ccccc23)cc1 the results were Mtb hypoxia rep inactive, RN4220 kill inactive, Sa ugtP lethal inactive, PfHsp40 rescue 154, SSB-PriA inh inactive and DUSP3 inh inactive.
`Cc1cccc(C(=O)NC(=S)Nc2ccc(N3CCOCC3)cc2)c1` gave Mtb hypoxia rep inactive, RN4220 kill inactive, Sa ugtP lethal 87, PfHsp40 rescue inactive, SSB-PriA inh inactive and DUSP3 inh inactive.
Screening O=C(Cc1cccs1)NNC(=S)NCc1ccc(Cl)cc1 returned Mtb hypoxia rep inactive, RN4220 kill inactive, Sa ugtP lethal inactive, PfHsp40 rescue 72, SSB-PriA inh inactive and DUSP3 inh inactive.
Screening c1cncc(-c2n[nH]c(-c3cnccn3)n2)c1 returned SSB-PriA inh inactive.
`Cc1cc(C)nc(SCc2ccc(C(=O)N/N=C/c3cccc(O)c3O)cc2)n1` gave PfHsp40 rescue 126 and DUSP3 inh inactive.
Screening COc1c[nH]c(C(=O)Nc2nc(C)cs2)cc1=O returned SSB-PriA inh inactive.
O/N=C(\c1ccc(Cl)cc1)c1cc2ccccc2o1 was read as PfHsp40 rescue 641 and DUSP3 inh inactive.
For CC(=O)c1ccc(NC(=S)Nc2ccc(Br)c(Cl)c2)cc1 the results were Mtb hypoxia rep inactive, RN4220 kill 100, Sa ugtP lethal 100, PfHsp40 rescue inactive, SSB-PriA inh inactive and DUSP3 inh inactive.
`CC(c1ccccc1)N1C(=O)NC(NC(=O)c2cccnc2)(C(F)(F)F)C1=O` (configuration not stated) gave Mtb hypoxia rep inactive, RN4220 kill inactive, Sa ugtP lethal inactive, PfHsp40 rescue inactive, SSB-PriA inh 48 and DUSP3 inh inactive.
N#CC1(Nc2ccccc2)C(=O)Nc2ccccc21 (configuration not stated) was read as Mtb hypoxia rep 56, RN4220 kill inactive, Sa ugtP lethal inactive, PfHsp40 rescue inactive, SSB-PriA inh inactive and DUSP3 inh inactive.
